The text below walks through data of PubChem BioAssay.

Experiment [1] is described as follows: survival rescue of mitochondrial mutant cells in low glucose, primary screen, MELAS cybrids, Rieske KO mouse fibroblasts, CellTiter-Glo (AID 1508586;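 active = mean z-score across replicates of 1.96 or higher in either the MELAS or the Rieske mutant cell line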;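 also: z relative to plate mean and SD of compound and empty wells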). (In general: In ATP-based viability assays light output follows the ATP content of the culture.)
A short description of experiment [2]: viability rescue of complex I mutant cybrids, primary screen, cell-based, galactose medium, ATP luminescence (AID 1645843;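 active = z-score of at least 1.8 in each of two replicates, scored against plate mean and spread of sample wells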;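 also: positive z means more ATP and so rescue of galactose-driven cybrid death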). Conditions: complex I mutant cybrid cells, 72 h, stronger effect = higher value.
Experiment [3] is described as follows: kinase inhibitors against Plasmodium liver-stage infection, cell-based, known kinase inhibitor set, luminescence, hepatoma host viability (AID 624392; call rule not given here;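 also: infected cells incubated roughly two days before readout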). The following applies: Plasmodium liver stage in hepatoma cells, luciferase luminescence, concentration not given here; liver cell % of control: measured here: host liver cell viability; parasite % of control: stronger effect = lower value.

Experiment [4] can be described thus: modulators of glucocorticoid suppression of NF-kB, cell-based, luciferase, IL-1B stimulus, dexamethasone (AID 624486; call rule not given here;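 as to percent of negative control (+Dex): 100% = mean signal of vehicle control wells on the plate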). The following applies: NF-kB luciferase reporter, IL-1B + dexamethasone, luminescence; percent of negative control (+Dex): actives lie on both sides, concentration not given here; z-score: measured here: IL-1B alone, no Dex. (In general: In a reporter assay the amount or activity of a reporter protein is the signal.)

The nature of experiment [5]: kinase inhibitors altering Pseudomonas killing of worms, whole organism (AID 651566; call rule not given here;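 also: tested at 14 µM; sign flipped so higher z means a lower ratio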). Conditions: C. elegans killed by P. aeruginosa, survival ratio.
Experiment [6] is described as follows: activators of macrophage pro-inflammatory response, cell-based, murine, luminescence (AID 652131; call rule not given here). The following applies: murine macrophage pro-inflammatory reporter, stronger effect = higher value.
Experiment [7] in a line: ovarian cancer cell viability with rucaparib, profiling panel, oncology-focused library, rucaparib conditional (AID 1508598). The following applies: patient-derived ovarian cancer cells, CellTiter-Glo viability, 144 h, stronger effect = lower value.
For experiment [8], the target named is ATP-dependent translocase ABCB1 (Homo sapiens) (UniProt P08183). The experiment can be described thus: MDR1 (ABCB1) efflux transporter inhibition, cell-based (AID 377; in the data active = fluorescence slope change above about 50%). The following applies: MDR1-expressing cells, fluorescent substrate accumulation slope; stronger effect = higher value; concentration not given here.
Sequence of ATP-dependent translocase ABCB1 (Homo sapiens) (P08183 whole entry, looked up): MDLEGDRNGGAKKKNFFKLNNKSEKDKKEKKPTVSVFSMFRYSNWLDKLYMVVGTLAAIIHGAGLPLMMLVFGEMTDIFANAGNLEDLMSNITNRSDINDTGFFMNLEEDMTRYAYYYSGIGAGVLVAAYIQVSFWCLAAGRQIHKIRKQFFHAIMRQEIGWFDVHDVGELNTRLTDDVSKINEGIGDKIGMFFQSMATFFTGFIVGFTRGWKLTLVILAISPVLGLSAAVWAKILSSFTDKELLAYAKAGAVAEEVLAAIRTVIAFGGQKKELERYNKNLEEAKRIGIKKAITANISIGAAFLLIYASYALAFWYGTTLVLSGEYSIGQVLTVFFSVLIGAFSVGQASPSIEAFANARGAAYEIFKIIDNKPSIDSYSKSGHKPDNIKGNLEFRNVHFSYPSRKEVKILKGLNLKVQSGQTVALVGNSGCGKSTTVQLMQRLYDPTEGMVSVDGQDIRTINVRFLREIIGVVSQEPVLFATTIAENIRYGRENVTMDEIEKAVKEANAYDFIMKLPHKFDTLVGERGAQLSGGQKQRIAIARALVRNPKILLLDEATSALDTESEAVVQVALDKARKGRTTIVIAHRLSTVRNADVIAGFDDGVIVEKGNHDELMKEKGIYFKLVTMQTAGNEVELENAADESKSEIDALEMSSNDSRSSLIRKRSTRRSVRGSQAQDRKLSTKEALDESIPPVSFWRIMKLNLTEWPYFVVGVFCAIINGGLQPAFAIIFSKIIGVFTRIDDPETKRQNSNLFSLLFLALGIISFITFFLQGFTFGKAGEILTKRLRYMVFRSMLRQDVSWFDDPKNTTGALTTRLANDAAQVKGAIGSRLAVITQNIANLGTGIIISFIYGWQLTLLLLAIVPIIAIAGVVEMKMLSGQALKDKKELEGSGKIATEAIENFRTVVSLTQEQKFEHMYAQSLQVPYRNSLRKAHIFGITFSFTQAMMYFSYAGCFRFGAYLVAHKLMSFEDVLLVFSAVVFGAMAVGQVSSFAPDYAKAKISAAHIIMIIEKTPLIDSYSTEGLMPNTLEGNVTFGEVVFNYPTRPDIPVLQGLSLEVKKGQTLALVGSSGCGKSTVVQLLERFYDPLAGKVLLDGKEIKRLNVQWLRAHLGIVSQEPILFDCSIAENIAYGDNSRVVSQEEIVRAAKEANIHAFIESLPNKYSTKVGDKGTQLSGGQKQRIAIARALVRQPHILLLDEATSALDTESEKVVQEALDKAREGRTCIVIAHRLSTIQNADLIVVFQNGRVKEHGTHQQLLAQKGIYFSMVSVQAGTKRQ
Experiment [9] in a line: hESC survival regulators, cell-based (AID 493140; call rule not given here;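 also: cells exposed to compounds for four days before counting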). Conditions: human embryonic stem cell survival screen; stronger effect = higher value.
[10] abbreviates: MELAS cybrid survival, CellTiter-Glo 48 h, stronger effect = higher value.
Where [11] appears, read: Rieske KO mouse fibroblast survival, CellTiter-Glo 72 h.

The structures appear in SMILES notation. Records with an inconclusive call do not appear. Active and inactive are the calls of the source.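 The calls were made as follows, unless noted: active = normalized viability below 100% at a tested concentration; inactive = the rest.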

Turning to `COc1ccc(CNC(=O)c2cc(NCc3nc[nH]c3C)cc(S(=O)(=O)N3CCCC3)c2)cc1`, the z-score was -0.477 (inactive) in experiment [1] (setting [10]), -0.812 in [1] (setting [11]) and 0.755 (inactive) in experiment [2].

`COc1cccc(Nc2nccc(-c3cnn4ncccc34)n2)c1` came in with a liver cell % of control in experiment [3] of 85.6%. Further, the parasite % of control in experiment [3] was 13.4% (inactive). In addition, the percent of negative control (+Dex) in experiment [4] was 3% (active). Besides, the z-score is -9.21 in experiment [4]; 0.695 (inactive) in experiment [5]; -1.68 (inactive) in [6]; 0.875 (inactive) in experiment [1] (setting [10]); 1.18 in [1] (setting [11]).

`NC(=O)c1cccc(Nc2nccc(Nc3cccc4[nH]ncc34)n2)c1` returned a liver cell % of control in experiment [3] of 75%. The parasite % of control in experiment [3] is 429% (inactive). Besides, the percent of negative control (+Dex) in [4] is 95.5% (inactive). Further, the z-score in experiment [4] is 0.725; in experiment [5], -0.905 (inactive); in [6], 1.14 (inactive); in experiment [1] (setting [10]), 0.00705 (inactive); in [1] (setting [11]), -0.0979.

`COC(=O)c1c(NC(=O)C2CCCO2)c2cc(NCc3ccccn3)cnc2n1CCc1ccccc1` (stereo unspecified): the z-score was -0.44 (inactive) in experiment [1] (setting [10]), -0.0393 in experiment [1] (setting [11]) and -0.87 (inactive) in experiment [2].

Regarding `O=C(Nc1ccc(Oc2ccc3nc(NC(=O)c4ccco4)[nH]c3c2)cc1)Nc1cc(C(F)(F)F)ccc1F`, the liver cell % of control in experiment [3] was 140%. Moreover, the parasite % of control in experiment [3] was 37.4% (inactive). Also, in experiment [4], the percent of negative control (+Dex) is 81.5% (inactive). The z-score is -2.38 in [4]; -0.605 (inactive) in experiment [5]; -0.544 (inactive) in experiment [6]; -1.24 in [1] (setting [10]); 6.9 in [1] (setting [11]).

For the molecule `CCCCCOC(=O)Nc1nc(=O)n([C@@H]2O[C@H](C)[C@@H](O)C2O)cc1F` (stereo partly specified), the viability in [7] (at 0.000305 µM, OCI-C5x cells, with rucaparib 10 µM, 100% = cells with rucaparib alone) is 114% (inactive); in experiment [7] (at 0.000305 µM, OCI-C5x cells, without rucaparib), 111% (inactive); in [7] (at 0.000305 µM, OCI-P5x cells, with rucaparib 20 µM, 100% = cells with rucaparib alone), 115% (inactive); in [7] (at 0.000305 µM, OCI-P5x cells, without rucaparib), 116% (inactive); in experiment [7] (at 0.00122 µM, OCI-C5x cells, with rucaparib 10 µM, 100% = cells with rucaparib alone), 119% (inactive); in [7] (at 0.00122 µM, OCI-C5x cells, without rucaparib), 120% (inactive). In addition, the viability was 123% (inactive) in [7] (at 0.00122 µM, OCI-P5x cells, with rucaparib 20 µM, 100% = cells with rucaparib alone); 115% (inactive) in [7] (at 0.00122 µM, OCI-P5x cells, without rucaparib); 111% (inactive) in experiment [7] (at 0.00488 µM, OCI-C5x cells, with rucaparib 10 µM, 100% = cells with rucaparib alone); 126% (inactive) in experiment [7] (at 0.00488 µM, OCI-C5x cells, without rucaparib); 115% (inactive) in [7] (at 0.00488 µM, OCI-P5x cells, with rucaparib 20 µM, 100% = cells with rucaparib alone); 123% (inactive) in experiment [7] (at 0.00488 µM, OCI-P5x cells, without rucaparib). Besides, the viability in experiment [7] (at 0.0195 µM, OCI-C5x cells, with rucaparib 10 µM, 100% = cells with rucaparib alone) is 126% (inactive); in experiment [7] (at 0.0195 µM, OCI-C5x cells, without rucaparib) it was 113% (inactive); in experiment [7] (at 0.0195 µM, OCI-P5x cells, with rucaparib 20 µM, 100% = cells with rucaparib alone) it was 115% (inactive); in [7] (at 0.0195 µM, OCI-P5x cells, without rucaparib) it was 123% (inactive); in experiment [7] (at 0.0781 µM, OCI-C5x cells, with rucaparib 10 µM, 100% = cells with rucaparib alone), 101% (inactive); in experiment [7] (at 0.0781 µM, OCI-C5x cells, without rucaparib), 111% (inactive). Besides, the viability in experiment [7] (at 0.0781 µM, OCI-P5x cells, with rucaparib 20 µM, 100% = cells with rucaparib alone) was 121% (inactive); in experiment [7] (at 0.0781 µM, OCI-P5x cells, without rucaparib), 118% (inactive); in [7] (at 0.313 µM, OCI-C5x cells, with rucaparib 10 µM, 100% = cells with rucaparib alone), 106% (inactive); in experiment [7] (at 0.313 µM, OCI-C5x cells, without rucaparib), 109% (inactive); in [7] (at 0.313 µM, OCI-P5x cells, with rucaparib 20 µM, 100% = cells with rucaparib alone), 115% (inactive); in [7] (at 0.313 µM, OCI-P5x cells, without rucaparib), 123% (inactive). The viability in [7] (at 1.25 µM, OCI-C5x cells, with rucaparib 10 µM, 100% = cells with rucaparib alone) was 105% (inactive); in [7] (at 1.25 µM, OCI-C5x cells, without rucaparib), 117% (inactive); in [7] (at 1.25 µM, OCI-P5x cells, with rucaparib 20 µM, 100% = cells with rucaparib alone), 113% (inactive); in experiment [7] (at 1.25 µM, OCI-P5x cells, without rucaparib), 116% (inactive); in [7] (at 5 µM, OCI-C5x cells, with rucaparib 10 µM, 100% = cells with rucaparib alone) it was 107% (inactive); in [7] (at 5 µM, OCI-C5x cells, without rucaparib), 114% (inactive). Also, the viability was 121% (inactive) in experiment [7] (at 5 µM, OCI-P5x cells, with rucaparib 20 µM, 100% = cells with rucaparib alone) and 122% (inactive) in experiment [7] (at 5 µM, OCI-P5x cells, without rucaparib).

For `C[C@H]1NC(=O)NC1=O`, in experiment [8], the fluorescence slope change was 1.4% (inactive). In addition, the survival in experiment [9] was 3.67 (inactive). For the same molecule, the z-score in [1] (setting [10]) was 0.723 (inactive); in experiment [1] (setting [11]), -0.336.

For orientation: viability means a read-out of living cells in per cent, often relative to untreated cells.
